Assay outcomes as filed in PubChem.
Compounds with a hit are over-represented: about 8% of the library has one in this group of screens.
Lassa entry – qHTS for Inhibitors of binding or entry into cells for Lassa Virus. Lassa virus pseudotyped entry inhibition, cell-based qHTS. Potency, µM (titrated, usually from 49.2 µM), inactives show at the top dose activity change, negative = inhibition, most hits filed as inhibitors. 18,000 compounds, 4.1% hits
MARV entry inh – qHTS for Inhibitors of binding or entry into cells for Marburg Virus; Potency, µM (doses to about 49.2 µM), for the others: top-dose activity change, negative = inhibition, hits mostly inhibitors; 18,000 compounds, 6.5% hits; AID 720532, 2013; Marburg virus pseudotype entry/binding inhibition, cell-based
Numbers without * were called inactive; ? = inconclusive; . = no result shown; ! = not confirmed by another sample; [ ] = another dose, or the depositor's remark. The call rests on the fitted dose curve; tested in HEK293 cells. On the % scale 0 is the no-effect control and ±100 the full control effect; potency means the concentration at half of the fitted maximal effect.

SMILES | Lassa entry | MARV entry inh
CCC(/C=C1\Sc2ccc(OC)cc2N1CCO)=C\c1sc2ccc(OC)cc2[n+]1CCO | -20% | 5%
CC1=CC(=C(c2ccc(N)cc2)c2ccc(N)cc2)C=CC1=N | 7.9µM* | ?
COC(=O)[C@@H]1C[C@@H](NC(=O)c2cccc3c(C)c(C)[nH]c23)CN1Cc1cccc2ccccc12 | 3.5µM* | 1.8µM*
COC(=O)C1=C(C)C(=O)[C@]2(O)c3ccccc3N(C)[C@]12C | -18%[8.59 µM] | 18%[8.59 µM]
COc1ccc(CCN2CCC(Nc3nc4ccccc4n3Cc3ccc(F)cc3)CC2)cc1 | 32µM*! | 4µM*
COc1cc([C@@H]2c3cc4c(cc3C(O[C@@H]3O[C@@H]5CO[C@@H](C)O[C@H]5[C@H](O)[C@H]3O)C3COC(=O)[C@@H]32)OCO4)cc(OC)c1OP(=O)(O)O (some centres undefined) | 3.2µM* | 2.8µM*
C#CCN1C(=O)CC[C@@]23C1=NC(C(=O)OC)=C(C(=O)OC)[C@@H]2N(Cc1ccccc1)c1ccccc13 | -23%[8.59 µM] | -20%[8.59 µM]
CCOC(=O)C1(C(=O)OCC)Cc2ccc(C(C)=O)cc2C1 | . | -20%[8.59 µM]
Cc1cc2c(c(=O)n1Cc1ccccc1)[C@H]1O[C@](CCCCN3C(=O)c4ccccc4C3=O)(Cc3ccccc31)O2 | 3%[8.59 µM] | 15%[8.59 µM]
CC(C)(Cc1c[nH]c2ccccc12)NCC(O)COc1ccccc1C#N (centres undefined) | ? | 7.9µM*
OC(CCN1CCCCC1)(c1ccccc1)C1CC2C=CC1C2 (centres undefined) | 22µM*! | 10µM*
C=CCN1Cc2ccccc2Oc2ccc(Cl)cc2S1(=O)=O | 42% | 9%
Cc1ccc(F)cc1S(=O)(=O)NCc1nc(N2CCCC2)c2cccc(C)c2n1 | -10% | 13µM*
C=C(C)CCCN1C=C(C(=O)OCC)C(c2ccccc2)NC1=O (centres undefined) | . | -14%[8.59 µM]
C[C@H]1CC[C@H]2C(=O)N(Cc3ccccc3)C[C@H](O)CN2[C@H]1c1cccc(Br)c1 | . | -5%[8.59 µM]
O=C(Nc1ccc(C(=O)N2CCCCC2)cc1)c1ccccc1 | 32% | 80%
CC[C@]1(c2ncc[nH]2)Cc2ccccc2O1 | 4% | -18%
CCOC(=O)N1CCN(Cc2ccc3c(c2)CN(C(=O)c2cc(-c4ccccc4)on2)CCO3)CC1 | ? | -28%
CCN(CC)CCOC(=O)C1(c2ccc([N+](=O)[O-])cc2)CCCC1 | 2% | ?
COc1ccc2c(c1)-c1nc(-n3ncc(C(=O)NC[C@@H]4CCCN5CCCC[C@H]45)c3C)ncc1CC2 | 35µM* | 5µM*
COC(=O)C1=C(C(=O)OC)[C@@H]2N(C)c3ccccc3[C@@]23CCC(=O)N(Cc2ccc4c(c2)OCO4)C3=N1 | 4%[8.59 µM] | ?
COC1=CC2C(=O)C(C(c3ccccc3)C2C)C1(O)c1cccc(OC)c1 (centres undefined) | 8%[8.59 µM] | 15%[8.59 µM]
COCC=CC1=CC2=CC(=O)C(C)(OC(=O)c3cnc4ccccc4n3)C(=O)C2=CN1CC1CC1 (centres undefined) | 13%[8.59 µM] | 58%[8.59 µM]
COc1cccc([C@@H]2Oc3ccc(Br)cc3C(=O)[C@@H]2OC(=O)N[C@H]2CCCc3ccccc32)c1 | -10%[8.59 µM] | -11%[8.59 µM]
O=C1[C@@H]2[C@H]3[C@H](O)[C@H](O)CC(=NOC[C@@H](O)COCc4ccco4)[C@H]3CC[C@H]2C(=O)N1c1ccc(F)cc1F | 12%[8.59 µM] | 14%[8.59 µM]
SMILES | Lassa entry | MARV entry inh
O=C1NC(=S)NC(=O)C1C(=O)Nc1ccccc1 | -5% | 10%
COc1cc(OC)c2c(-c3ccccc3)cc(=O)oc2c1C(CCN1CCOCC1)c1ccc2c(c1)OCO2 (centres undefined) | ? | 10µM*
NCc1ccc(-c2nc(-c3ccc(Cl)c(O)c3)c(-c3ccncc3)[nH]2)cc1 | 20% | ?
CC/C(=C(/CC)c1ccc(OP(=O)(O)O)cc1)c1ccc(OP(=O)(O)O)cc1 | -14% | 8%
O=C1CS(=O)(=O)N(Cc2ccccc2)[C@H]1Cc1ccccc1 | 3% | 21%
FC(F)(F)c1cccc(C2=CCN(CCc3ccc4ccccc4c3)CC2)c1 | -1% | -1%
CC(=O)OC[C@H]1O[C@H](CC=NO[C@H](C)c2cn([C@@H]3COC[C@@H]3O)nn2)C=C[C@@H]1OC(C)=O | -3%[8.59 µM] | -12%[8.59 µM]
O=C(Nc1ccc(Cl)cc1)Nc1ccc(Cl)c(Cl)c1 | 13µM* | 14µM*
CN(C)CCOc1ccc(-c2cc(-c3ccc4c(c3)CCC4=NO)c(-c3ccncc3)o2)cc1 | . | 2µM*
CN(C(=O)Cc1ccc(Cl)c(Cl)c1)[C@H](CN1CCCC1)c1ccccc1 | 20µM* | 7.1µM*
CC(=O)Oc1cccc(O)c1 | -3% | -11%
